High-throughput results: PubChem BioAssay, several laboratories
Shown are actives, neighbours in structure and some others; about 1.1% of the full set was active somewhere.
Shn3 inh set2: reduction of Shn3 3'UTR firefly luciferase signal, primary screen, Schnurri-3 inhibitor project, cell-based, Clone20 osteoblasts, set 2; Clone20 osteoblast Shn3 3'UTR firefly luciferase, 24 h; inhibition, % at 12.5 µM; hit rate 0.52% among 360,000; AID 588674, 2011;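 active = mean inhibition of at least 75% with every replicate also reaching 75%; inconclusive = mean inhibition at least 75% but some replicate below; inactive = mean inhibition below 75%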;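 also: 0% = median of neutral control wells and 100% = pilot-screen positive control compound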
NR5A2 inv ag: LRH-1 (NR5A2) inverse agonists, primary screen, cell-based, luminescence, HEK293T, StAR-luciferase reporter; Nuclear receptor subfamily 5 group A member 2 (Homo sapiens), O00482; LRH-1 transfected, 24 h; inhibition, % at 3.6 µM; hit rate 0.13% among 360,000;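 active = inhibition above the mean inhibition of all tested compounds plus 3 SD, cut at about 73% in these data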;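 also: 0% = DMSO wells and 100% = reporter-only cells lacking LRH-1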
SRC2 inh: inhibition of GAL4-SRC2 driven luciferase reporter, primary screen, SRC2 inhibitor project, cell-based, luminescence; inhibition, % at 9 µM; hit rate 0.17% among 370,000; Nuclear receptor coactivator 2 (Homo sapiens), Q15596; HEK293 GAL4-SRC2 luciferase reporter;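 active = inhibition above the mean inhibition of all tested compounds plus 3 SD, set per campaign, cut at about 52% in these data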;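 also: 0% = DMSO treated cells and 100% = cells given Gossypol at 36 µM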
Target sequence (Q15596 whole entry, looked up, the tested form may be a part): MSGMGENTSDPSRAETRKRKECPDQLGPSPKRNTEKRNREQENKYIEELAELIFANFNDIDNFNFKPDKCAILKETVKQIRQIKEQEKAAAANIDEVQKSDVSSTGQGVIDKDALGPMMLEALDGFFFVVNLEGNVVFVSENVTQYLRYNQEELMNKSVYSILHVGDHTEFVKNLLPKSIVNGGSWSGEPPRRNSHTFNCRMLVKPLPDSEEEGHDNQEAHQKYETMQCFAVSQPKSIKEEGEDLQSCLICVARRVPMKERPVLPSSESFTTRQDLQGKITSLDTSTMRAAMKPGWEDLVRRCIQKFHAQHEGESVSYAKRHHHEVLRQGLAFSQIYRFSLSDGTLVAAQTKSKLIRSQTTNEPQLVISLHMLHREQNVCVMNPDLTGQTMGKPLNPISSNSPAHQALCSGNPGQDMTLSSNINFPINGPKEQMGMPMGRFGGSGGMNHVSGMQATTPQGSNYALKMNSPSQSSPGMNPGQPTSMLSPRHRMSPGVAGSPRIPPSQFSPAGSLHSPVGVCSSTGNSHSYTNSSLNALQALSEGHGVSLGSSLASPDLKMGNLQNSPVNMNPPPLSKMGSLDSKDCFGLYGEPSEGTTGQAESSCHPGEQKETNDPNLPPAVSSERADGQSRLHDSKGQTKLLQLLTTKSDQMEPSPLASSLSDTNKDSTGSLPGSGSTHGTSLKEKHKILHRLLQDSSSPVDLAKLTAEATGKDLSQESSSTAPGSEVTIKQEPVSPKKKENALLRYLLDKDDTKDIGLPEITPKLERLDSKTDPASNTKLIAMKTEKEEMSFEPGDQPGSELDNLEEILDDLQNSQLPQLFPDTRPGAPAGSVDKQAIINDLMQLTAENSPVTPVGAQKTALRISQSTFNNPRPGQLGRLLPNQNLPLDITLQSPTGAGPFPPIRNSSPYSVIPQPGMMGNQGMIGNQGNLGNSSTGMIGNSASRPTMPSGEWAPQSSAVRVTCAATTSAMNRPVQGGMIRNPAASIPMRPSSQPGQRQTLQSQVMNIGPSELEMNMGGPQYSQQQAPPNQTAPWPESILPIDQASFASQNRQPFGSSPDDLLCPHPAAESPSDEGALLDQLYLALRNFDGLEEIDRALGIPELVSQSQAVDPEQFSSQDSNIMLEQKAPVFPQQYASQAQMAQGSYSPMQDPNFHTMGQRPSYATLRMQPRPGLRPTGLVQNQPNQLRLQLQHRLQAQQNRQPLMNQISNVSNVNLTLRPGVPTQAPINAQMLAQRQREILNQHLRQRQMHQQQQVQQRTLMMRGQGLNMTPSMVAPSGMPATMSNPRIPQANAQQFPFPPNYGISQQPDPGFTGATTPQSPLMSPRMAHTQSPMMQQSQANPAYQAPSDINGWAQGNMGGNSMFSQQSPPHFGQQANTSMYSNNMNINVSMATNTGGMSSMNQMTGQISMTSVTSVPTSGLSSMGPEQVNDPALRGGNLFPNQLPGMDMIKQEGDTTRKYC
NCOA3 inh: SRC3 coactivator transcriptional activity inhibitors, primary screen, cell-based, luminescence. HEK293 GAL4-SRC3 luciferase reporter. inhibition, % at 3.6 µM. hit rate 0.17% among 360,000;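 active = inhibition above a per-campaign cutoff, the mean of all compounds plus 3 SD, cut at about 60% in these data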;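 also: 0% = DMSO-treated cells and 100% = gossypol-treated cells at 36 µM; higher means less SRC3-driven luciferase light from the GAL4 reporter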
NCOA1 inh: SRC1 coactivator transcriptional activity inhibitors, primary screen, cell-based, luminescence; hit rate 0.12% among 360,000; inhibition, % at 3.6 µM; Nuclear receptor coactivator 1 (Homo sapiens), Q15788; HEK293 GAL4-SRC1 luciferase reporter;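 active = inhibition above the campaign mean plus 3 SD, with each screening campaign given its own cutoff, cut at about 60% in these data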;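 also: 0% = DMSO treated cells and 100% = gossypol at 36 µM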
Gli-Sufu antag: Gli-Sufu pathway antagonists, primary screen, luciferase luminescence, Sufu-KO-LIGHT cells, uHTS. inhibition, % at 5 µM. Sufu-KO-LIGHT fibroblasts, Gli luciferase reporter luminescence. hit rate 0.74% among 340,000;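 active = inhibition above about 55%, limit read from the data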;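 also: 0% = DMSO-treated cells and 100% = wells with medium but no cells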
Active calls of the source: *; ? = inconclusive; / = not tested or not shown; ! = not confirmed by another sample.

SMILES	Shn3 inh set2	NR5A2 inv ag	SRC2 inh	NCOA3 inh	NCOA1 inh	Gli-Sufu antag
O=C(NCc1ccccc1)c1nc(S(=O)(=O)Cc2ccccc2)ncc1Cl	94*	-20	-6	-45	-28	11
O=C(Nc1ccc(Cc2ccncc2)cc1)c1ccc([N+](=O)[O-])o1	98*	44	16	0	-6	-4
c1ccc(-c2nc(-c3ccccn3)no2)cc1	16	-92	20	-13	-25	13
CC(C)(C)n1nnnc1C(c1ccc(C(F)(F)F)cc1)N(Cc1ccc(F)cc1)Cc1ccco1 (stereo unspecified)	89*	15	24	21	0	16
CC(C(=O)NCc1ccccc1)n1c(CSCCOc2ccccc2)nc2ccccc21 (stereo unspecified)	/	0	3	/	/	/
OC(c1cc(-c2cccc(Cl)c2)nc2ccccc12)C1CCCCN1 (stereo unspecified)	90*	-17	11	-10	4	1
c1csc(C2=Nn3c(nnc3-c3ccncc3)SC2)c1	24	41	43	60	65*	15
CCOc1ccc2nc(SC3CC(=O)N(c4ccc(C)cc4)C3=O)sc2c1 (stereo unspecified)	96*	12	-28	-14	-4	-28
CC1=C(C(=O)NC2CCCc3c2cnn3-c2cccc(C)c2C)OCCO1 (stereo unspecified)	84	25	24	9	15	57*
CC(=O)OCC(=O)C1(O)CCC2C3CC(F)C4=CC(=O)CCC4(C)C3C(=O)CC21C (stereo unspecified)	-4	6	-21	-13	11	12
CC1=C(C(N)=O)C(c2ccccn2)n2nc(SCc3ccccc3Cl)nc2N1 (stereo unspecified)	2	-1	-8	20	-6	3
COc1ccccc1Nc1nc(N)nc(CCl)n1	-13	0	8	16	-2	5
CCCC(=O)N1CCN(c2ccc(NC(=O)c3cc4ccccc4o3)cc2Cl)CC1	91*	36	41	76*	46	1
Cn1c(=O)[nH]c(=O)c2c1nc([N+](=O)[O-])n2Cc1ccccc1	98*	18	-18	16	-4	-1
COc1ccc(-c2cn[nH]c2-c2ccc(OC)cc2O)cc1	21	11	52*	40	34	-14
Cc1ccc(Nc2nc(N)nc(CCl)n2)c(C)c1	-109	46	45	55	47	68*
NS(=O)(=O)c1ccc(NC(=S)N2CCN(c3ccc(Cl)c(Cl)c3)CC2)cc1	78	14	-4	27	1	59*
CCOc1ccc(CCNC(=O)CCC(=O)Nc2ccc3nc(N4CCN(C)CC4)cc(C)c3c2)cc1OCC	1	-21	-4	9	-12	4
CC(C)(C)N(Cc1cn(Cc2ccccc2)nn1)S(=O)(=O)c1ccc(N2CCCC2)cc1Br	/	/	4	/	/	/
C=CCNC(=O)CSc1nc2c(c(=O)[nH]1)CCCC2	/	/	13	/	/	/
Cn1c(=O)c2c(nc(NCc3ccco3)n2C/C=C/c2ccccc2)n(C)c1=O	88*	19	-4	48	37	-4
Cc1ccc(C)c(N=Nc2ccc(O)c3ncccc23)c1	86*	-2	18	-9	13	67*
Cn1c(SCC(=O)NCCN2CCCCC2)nc2cccnc21	/	/	-1	/	/	/
CCOc1ccc(C2CC(c3ccc(OC)cc3)n3ncnc3N2)cc1 (stereo unspecified)	7	-32	-8	-8	-48	-20
Cc1cccc(N(C(=O)CNC(=O)c2ccco2)C(C(=O)NC2CCCCC2)c2cccnc2)c1 (stereo unspecified)	-7	12	17	8	-1	2
SMILES	Shn3 inh set2	NR5A2 inv ag	SRC2 inh	NCOA3 inh	NCOA1 inh	Gli-Sufu antag
CC(C)(C)C1C/C(=C/c2ccccn2)C(=O)/C(=C/c2ccccn2)C1 (stereo unspecified)	95*	63	/	-39	-189	66*
CNc1ccccc1/C(O)=C(\C#N)C(=O)NCc1cccs1	/	/	-15	/	/	/
CCOC(=O)c1c(C)[nH]c(C(=O)OCC(=O)Nc2sccc2C(N)=O)c1C	82	-1	21	31	62*	51
O=C(Cc1ccccc1)NC1CCCCN(Cc2ccc(Cl)cc2)C1=O (stereo unspecified)	/	/	14	/	/	/
COc1cccc(-n2cc(CN(C)Cc3nc(Cc4cccc(F)c4)no3)cn2)c1	-6	2	10	16	-3	-6
CCOC(=O)[C@]12CCCC3=C1N(CCC3)C(=O)[C@@H](CC(=O)N1CCCCC1)C2	/	/	18	/	/	/
CS(=O)(=O)c1ccc(C(=O)OCC(=O)N2CCOCC2)cc1[N+](=O)[O-]	95*	-9	10	-23	-10	/
COc1ccc(CNC(=O)c2c(C)oc3c2C(=O)c2ccccc2C3=O)cc1	76	12	-7	-13	13	64*
Cn1c(=O)c2ccccc2n(Cc2ccccc2F)c1=O	30	-6	18	-49	-9	8
Cc1cc(C(=O)Nc2ccc(Cl)cc2)c(C)n1-c1ccccc1	/	83*	76*	86*	85*	69*
O=C1C=CC2(O[C@H](c3ccccc3)[C@@H](c3ccccc3)O2)[C@H](Sc2ccccc2O)C1	96*	31	37	-79	-131	23
CCN(CC)S(=O)(=O)c1cc(NC(=O)C2CCN(c3ncnc4sc(C)c(C)c34)CC2)ccc1Cl	89*	24	-2	19	32	50
COc1ccc(/C=C2/SC(=S)N(CCC(=O)O)C2=O)cc1	52	20	84*	48	49	27
COc1cc2ncnc(N[C@H](C)c3ccccc3)c2cc1OC	90*	33	/	7	0	13
Cc1ccccc1Cn1cc(CN2[C@H](CC(C)C)COc3cc(Br)ccc3S2(=O)=O)nn1	/	/	-13	/	/	/
COc1ccccc1CNC(=O)NCCCN1CCN(c2ccc(F)cc2)CC1	/	/	14	/	/	/
COc1cccc(C(Nc2ccccc2)c2ccc3ccc(C)nc3c2O)c1 (stereo unspecified)	/	10	5	/	/	/
CN=c1scc(-c2ccco2)n1/N=C/c1ccc(O)c(O)c1	90*	-95	-19	-80	-96	28
COc1cc2c(cc1OC)C(c1cc(Br)ccc1F)N(C(=O)CCl)CC2 (stereo unspecified)	98*	-7	-36	-12	-45	7
COC(=O)c1ccccc1NC1=C/C(=N\S(=O)(=O)c2cccs2)c2ccccc2C1=O	94*!	9	3	-16	-13	-17
Cc1cccc[n+]1CCCCCCCCCC[n+]1ccccc1C	8	17	7	26	9	19
CC[C@@H](CCCCCC#N)CCC(=O)N(c1ccccc1)c1ccccc1	/	/	2	/	/	/
